The list is not random: actives were taken first. Their share in the collection is about 19%.
DT40 TDP1 no CPT – qHTS for Inhibitors of human tyrosyl-DNA phosphodiesterase 1 (TDP1): qHTS in cells in absence of CPT | DT40 Tdp1-/- hTDP1 cells, no CPT, ATP luminescence, 48 h | Potency, µM (doses to about 46.2 µM), for inactives: top-dose activity change, negative = growth inhibition, usual class: inhibitors | hit rate 15% among 420,000 | AID 686978, 2013; note: potency is the fitted concentration of half-maximal effect; % is set by controls: 0 for no effect and ±100 for the full control effect; nearly all actives have a fitted effect of over 55% in size
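No-CPT arm: Tdp1-/-;hTDP1 DT40 cells (400/well) plus compounds, incubated ≥48 hr at 37 °C. Readout CellTiter-Glo luminescence.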
ASM inhibitor – human S-ASM enzyme inhibition; AID 504937; Potency, µM (series often up to 57.5 µM), for inactives: top-dose activity change, negative = inhibition, most hits filed as inhibitors; hit rate 0.006% among 340,000; placental ASM, HMU-PC fluorogenic substrate, 60 min; P17405; note: potency is the fitted concentration of half-maximal effect
Target sequence (P17405 47-631 limits assumed): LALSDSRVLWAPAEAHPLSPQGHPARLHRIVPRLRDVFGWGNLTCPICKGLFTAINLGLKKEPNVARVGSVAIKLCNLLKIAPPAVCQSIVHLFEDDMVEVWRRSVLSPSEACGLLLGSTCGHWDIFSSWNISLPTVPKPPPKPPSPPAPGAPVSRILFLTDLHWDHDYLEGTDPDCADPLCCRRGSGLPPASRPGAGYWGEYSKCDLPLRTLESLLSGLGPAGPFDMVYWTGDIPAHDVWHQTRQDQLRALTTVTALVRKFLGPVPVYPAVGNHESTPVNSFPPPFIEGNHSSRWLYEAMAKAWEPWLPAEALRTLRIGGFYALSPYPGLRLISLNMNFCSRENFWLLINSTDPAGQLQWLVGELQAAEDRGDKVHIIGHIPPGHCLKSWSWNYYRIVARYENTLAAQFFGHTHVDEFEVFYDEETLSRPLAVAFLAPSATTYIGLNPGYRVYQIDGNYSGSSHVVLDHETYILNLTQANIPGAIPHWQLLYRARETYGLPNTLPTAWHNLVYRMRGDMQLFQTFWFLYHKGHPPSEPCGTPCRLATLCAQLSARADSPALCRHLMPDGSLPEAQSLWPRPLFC
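Fluorescence read-out (Ex 386 nm, Em 447 nm) after stopping the reaction at pH 10. Enzyme: ASM from human placenta; substrate HMU-PC0, 9 uM final; 60 min, 37 °C. Compound preincubation 10 min, ambient temperature.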
IL-1B inflam inh – inflammasome signaling inhibition, IL-1 beta readout | AID 743279 | THP-1 LPS/ATP IL-1B secretion, AlphaLISA, 16 h; stronger effect = lower value | activity change, % at 57.5 µM | hit rate 4.7% among 360,000; in the data active = activity change below about -50%; inconclusive = mostly about -30% to -49%; note: % is set by controls: 0 for no effect and ±100 for the full control effect
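Secreted IL-1B measured by AlphaLISA bead assay after 16 h compound exposure of THP-1 cells; compounds (final up to 57.5 uM) added 1 h before LPS (250 ng/mL) and ATP (1.25 mM) stimulation; lower signal means less secretion.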
TGFb SMAD3 inh – inhibitors of TGF-b signaling | HepG2 CAGA-GFP TGF-b/SMAD3 reporter, GFP fluorescence, 18 h; TGF-beta stimulated, 500 pg/mL final | Potency, µM (highest dose often 46.1 µM), without a hit: top-dose activity, negative = inhibition, hits mostly inhibitors | hit rate 1.2% among 410,000; note: potency is the fitted concentration of half-maximal effect; % is set by controls: 0 for no effect and ±100 for the full control effect; nearly all actives have a fitted effect of over 65% in size
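Cell-based qHTS in HEPG2 carrying a CAGA-GFP Smad reporter; compounds added before 500 pg/mL final TGF-beta, 18 h incubation at 37 degrees C, GFP fluorescence quantified per cell by imaging cytometry.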
HepG2 viability – kills HepG2 cells in TGF-b inhibitor counter-screen. HepG2 CAGA-GFP viability, ATP luminescence, 18 h. Potency, µM (top dose mostly 46.1 µM), for inactives: at the top dose activity change, negative = cytotoxicity, actives largely listed as cytotoxic. hit rate 0.76% among 410,000. AID 588856; note: potency is the fitted concentration of half-maximal effect
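CellTiter-Glo luminescence gave cytotoxicity after 18 hours at 37 degrees C. The cells were HepG2 CAGA-GFP in 1% FBS DMEM, stimulated with 500 pg/mL TGF-beta after compound addition. %Activity was normalised to no-cell wells (complete cell-killing) and DMSO (no toxicity), and curves were fitted and classified.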
TDP1 cell CPT – growth inhibition of DT40 Tdp1-/-;hTDP1 cells with camptothecin (screen for TDP1 inhibitors). chicken DT40 Tdp1-/-;hTDP1 cells + 20 nM CPT, ATP luminescence, 48 h. Potency, µM (series often up to 46.2 µM), without a hit: top-dose activity change, negative = growth inhibition, usual class: inhibitors. hit rate 12% among 420,000. AID 686979; note: potency is the fitted concentration of half-maximal effect; % is set by controls: 0 for no effect and ±100 for the full control effect; nearly all actives have a fitted effect of over 55% in size
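Chicken DT40 Tdp1-/- cells complemented with human TDP1, 400 cells/well, exposed to compounds plus 20 nM camptothecin for at least 48 h at 37 C; viability read as ATP content by CellTiter-Glo luminescence.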
Starred values were filed as active, the others as inactive; ? = inconclusive; . = no result shown; [ ] = another dose, or the depositor's remark. Unless noted, calls come from the whole dose curve; as a rule, active = well fitted curve in the direction sought with a large enough effect; inconclusive = small, poorly fitted or top-dose-only effect, or another doubt; inactive = no such curve, though single readings can be large; an effect the other way counts as inactive or inconclusive.

SMILES	DT40 TDP1 no CPT	ASM inhibitor	IL-1B inflam inh	TGFb SMAD3 inh	HepG2 viability	TDP1 cell CPT
COc1ccc(CN2CCN(c3ncnc4sc5c(c34)CCCC5)CC2)cc1F	5.17µM*	.	.	.	-2.4%	8.2µM*
O=C(NCc1ccc(C(=O)N2CCC3(CC2)OCCO3)cc1)c1ccc2c(c1)OCO2	-23.7%	2.1%	5.5	-1.9%	1.3%	-15.2%
C=C(COC(C)=O)CC1CC(O)[C@]2(C)OC3CC4OC5C[C@]6(C)O[C@]7(C)CCC8OC9C[C@]%10(C)OC%11C(C)=CC(=O)OC%11CC%10OC9C[C@@H](C)C8OC7CC6O[C@]5(C)C/C=C\C4OC3CC2O1 (stereo partly specified)	?	-1.1%	-13.0	?	-18.7%	23.1µM*
C=CCN1CC[C@]23c4c5ccc(O)c4O[C@H]2[C@@H](O)C=C[C@H]3[C@H]1C5	?	.	.	.	.	6.8%
CCOC(=O)c1ncn2c1CN(C)C(=O)c1cc(F)ccc1-2	-18.7%	-2.6%	-53.1*	15.0%	-22.0%	?
O=C1CC(c2ccc(Br)cc2)c2c(c3ccccc3oc2=O)O1 (stereo unspecified)	0.0%	.	.	15.0%	22.6%	0.2%
CN1CCN(c2csc3ccc(F)cc3c2=O)CC1	-3.1%	.	.	-14.0%	-4.7%	4.8%
O=CC=O	-19.0%	.	.	.	.	11.1%
O=C(NCC1=C(c2ccc3ccccc3c2)C[C@@H]2CC[C@H]1N2Cc1ccco1)c1nccs1	16.4µM*	.	-27.9	-18.1%	-41.1%	?
COCCNC(=O)Cn1cc(/C=C2\C(=O)NC(=O)N(c3ccccc3F)C2=O)c2ccccc21	-2.5%	-1.4%	37.0	51.9%	-11.3%	-18.9%
COc1cc(/C=C2/C(=O)NC(=O)N(c3ccccc3)C2=O)ccc1O	-18.8%	-0.1%	0.0	-1.2%	0.4%	-5.1%
O=C(C[C@@H]1NCCC[C@H]1O)Cn1cnc2cc(Br)c(Cl)cc2c1=O	-23.5%	.	.	.	.	-0.6%
CC(C)Oc1ccc(C2(C#N)CC[N+](C)(C)CC2)cc1	-4.1%	3.6%	0.0	?	-15.7%	10.1%
Cn1c(O)c(C(=Nc2ccccc2)SCc2ccccc2Cl)c(=O)n(C)c1=O	8.2µM*	5.4%	?	-18.8%	-19.8%	5.8µM*
O=C(O)c1cc[c]([Hg][Cl])cc1	0.92µM*	5.3%	-101.1*	?	-92.8%	0.651µM*
CC(Cc1ccccc1)N(C)CC1C(=O)C2CCC1C2 (stereo unspecified)	-23.0%	5.6%	-9.8	-0.1%	-3.2%	?
O=C(COc1ccc(Cl)cc1)NCCc1cnc[nH]1	14.7%	2.0%	0.0	4.1%	-0.5%	-10.0%
N#CC1=C(N)Oc2c(c(=O)oc3ccccc23)C1c1ccc(OC(=O)N2CCOCC2)cc1 (stereo unspecified)	-5.2%	3.2%	1.3	-13.1%	-3.1%	-15.9%
COc1ccc(OC)c(NC(=O)Cn2cc(C(=O)c3ccccc3F)c3ccccc32)c1	23.1µM*	.	.	-7.8%	-2.6%	?
N#CCCn1cc(C(=O)Nc2ccc([N+](=O)[O-])cc2)c(-c2ccccc2)n1	-11.5%	-1.5%	12.1	-27.4%	-13.1%	-5.6%
CNC(=O)OCC[N+](C)(C)C	-19.3%	.	.	.	.	5.1%
CSc1nnc(OC(=O)N(C)C)n1-c1ccc(Cl)cc1	-13.3%	1.4%	3.3	-15.3%	-8.3%	0.3%
COc1cc(C2SCC(=O)Nc3c2c(=O)[nH]n3C2CCCCCC2)cc(OC)c1OC (stereo unspecified)	-5.9%	3.4%	-4.5	?	-13.4%	-0.7%
Cc1ccc(Cn2cc(C=O)c(-c3ccc(C)cc3)n2)cc1	?	-9.5%	-58.2*	?	-22.6%	?
CCCCn1c(-c2nonc2NC(=O)c2ccccc2Cl)nc2ccccc21	23.1µM*	-2.4%	19.1	-8.8%	-1.1%	10.3µM*
SMILES	DT40 TDP1 no CPT	ASM inhibitor	IL-1B inflam inh	TGFb SMAD3 inh	HepG2 viability	TDP1 cell CPT
Cc1ccc(NC(=O)c2cccn(Cc3ccccc3C)c2=O)c(C)c1	-22.5%	.	.	2.1%	-5.7%	-11.0%
CCN(CCCNS(=O)(=O)c1ccc2c(c1)oc(=O)n2C)c1cccc(C)c1	?	-9.5%	-11.9	-23.3%	-23.2%	?
NCC(N)C(=O)c1ccccc1 (stereo unspecified)	-7.6%	.	.	.	.	-6.0%
O=C(NCC1=C(c2cccc3ccccc23)C[C@@H]2CC[C@H]1N2Cc1ccco1)c1ccncc1	25.9µM*	.	-18.9	-15.2%	-28.2%	23.1µM*
N/C(=N/[N+](=O)[O-])N1CCN(C(=O)c2ccc(Cl)cc2)CC1	-4.3%	2.0%	-3.7	-1.5%	-16.1%	-3.0%
COc1ccc(CN2CCN(C(=O)Cn3c(=O)oc4cc(Cl)ccc43)CC2)c(OC)c1OC	?	2.5%	-29.3	?	-21.7%	10.3µM*
COc1ccc(-n2nnnc2C(c2ccccc2OC(F)(F)F)N2CCC3(CC2)C(=O)NCN3c2ccccc2)cc1 (stereo unspecified)	23.1µM*	.	0.0	11.2µM*	-31.9%	18.4µM*
Cc1ccc(-n2c(O)c(/C=N/c3ncc(Br)cc3Br)c(=O)[nH]c2=O)cc1	9.2µM*	30.2%	6.3	13.7%	3.3%	?
CCC(=C(c1ccc(O)cc1)c1ccc(OCCN(C)C)cc1)c1ccccc1	-23.4%	.	5.1	7.3%	-5.3%	-7.3%
COc1ccc(-n2nnnc2C(c2ccccc2)N2CCC3(CC2)C(=O)NCN3c2ccccc2)cc1 (stereo unspecified)	?	.	-59.3*	?	2.6%	?
Cn1c(O)c(C=NCc2cccs2)c(=O)n(C)c1=O	0.5%	5.4%	1.6	-0.7%	-3.1%	?
CCCCCCCCN1C(=O)[C@H](CC(=O)N2CCCCC2)C[C@@]2(C(=O)OCC)CCCC=C12	5.8µM*	.	?	.	.	7.31µM*
CN(C)c1ccc(C(O)P(=O)(OC2CCCCC2)OC2CCCCC2)cc1 (stereo unspecified)	-29.6%	-0.3%	-10.8	7.5%	-33.9%	?
COc1ccccc1N1CCN(CCc2ccccc2)CC1	-6.3%	5.6%	-0.7	0.0%	2.2%	?
COCCCNC(=O)Cn1cc(/C=C2\C(=O)NC(=O)N(c3ccccc3F)C2=O)c2ccccc21	?	-4.5%	-82.4*	?	-31.4%	?
Cc1cccnc1-n1c(CN2C(=O)c3ccccc3C2=O)nc2ccccc2c1=O	5.1%	2.3%	8.0	2.7%	-3.5%	-7.6%
CN(CC#CCN1CCCC1)C(=O)c1cccc(Cl)c1	.	0.6%	.	1.9%	-11.8%	.
CCc1cc2c(s1)-n1c(C)nnc1CN=C2c1ccccc1Cl	-18.8%	.	.	.	.	?
Cc1ccc(CNC2=NCCS2)cc1	-16.6%	1.9%	9.9	-2.7%	11.6%	-6.3%

Assay outcomes deposited in PubChem BioAssay by National Center for Advancing Translational Sciences (NCATS).
